Biological target: E3 ubiquitin-protein ligase XIAP (Homo sapiens) (UniProt P98170)
Experiment: XIAP binders, primary screen, biophysical, small-molecule microarray, fluorescence 635 nm (AID 1181);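 note: score merges 667 nm emission and signal to noise over triplicate slides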
Conditions: small-molecule microarray binding, higher = more signal

Chain of E3 ubiquitin-protein ligase XIAP (Homo sapiens) (P98170 whole entry, looked up): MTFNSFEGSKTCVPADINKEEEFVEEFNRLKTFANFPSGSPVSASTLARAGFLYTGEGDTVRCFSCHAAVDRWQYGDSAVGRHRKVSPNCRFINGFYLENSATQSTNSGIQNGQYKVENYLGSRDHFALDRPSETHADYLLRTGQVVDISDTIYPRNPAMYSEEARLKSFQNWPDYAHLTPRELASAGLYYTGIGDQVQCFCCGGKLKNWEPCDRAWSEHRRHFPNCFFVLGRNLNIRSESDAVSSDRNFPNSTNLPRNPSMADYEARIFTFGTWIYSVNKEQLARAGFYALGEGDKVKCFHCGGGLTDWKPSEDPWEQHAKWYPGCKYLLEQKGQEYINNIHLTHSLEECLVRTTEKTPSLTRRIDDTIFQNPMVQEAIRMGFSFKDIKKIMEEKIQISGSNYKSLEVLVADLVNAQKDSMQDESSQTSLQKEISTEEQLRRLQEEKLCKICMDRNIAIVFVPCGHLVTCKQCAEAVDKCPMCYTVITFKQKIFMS

SMILES | composite z-score
COc1cc(NN2C(C(O)c3ccco3)C=CC3C(=O)N(c4ccccc4)C(=O)C32)cc(OC)c1OC (stereo not given) | -0.081
CC(C)[Si]1(C(C)C)O[C@@H](c2ccccc2)c2cc(-c3ccc(-c4ccc(Cl)c(Cl)c4)o3)nc(-c3ccccc3)c21 | -0.202
CCOC(=O)C[C@H]1[C@H](OC(=O)c2ccc(C(=O)c3ccccc3)cc2)[C@@H](NC(=O)c2ccc3ccccc3n2)c2cc(OCCCO)ccc2N1C(=O)c1ccccc1 | -0.0326
CC(C)C(O)C1C=CC2C(=O)NC(=O)C2N1Nc1ccc(Cl)cc1Cl (stereo not given) | -0.02
COc1ccc(C#Cc2ccc3c(c2)[C@]2(C(=O)N3)[C@H](C(=O)Nc3nc4ccccc4s3)[C@H]3C(=O)O[C@H](c4ccccc4)[C@H](c4ccccc4)N3[C@@H]2c2ccc(O)cc2)cc1 | 0.065
COC(=O)[C@@]1(Cc2ccccc2)N=C(c2ccc(OCCCO)cc2)O[C@H]1c1ccccc1 | 0.244
[N-]=[N+]=Nc1ccccc1[C@H]1OC(c2ccc(OCCCO)cc2)=N[C@@]1(CCS(=O)(=O)c1ccccc1)C(N)=O | 0.291
O=C1C[C@@](C(=O)NC2CC2)(c2ccc([N+](=O)[O-])cc2)[C@@H](c2ccc(CO)cc2I)N1C1CCCCC1 | 0.123
COc1cc2c(cc1OC)CN(C(=O)[C@H]1[C@@H]3C(=O)O[C@@H](c4ccccc4)[C@@H](c4ccccc4)N3[C@@H](c3ccc(O)cc3)[C@]13C(=O)Nc1ccccc13)CC2 | 0.188
O=C1O[C@H](c2ccccc2)[C@H](c2ccccc2)N2[C@H]1[C@@H](C(=O)N1CCCCCCC1)[C@]1(C(=O)Nc3ccc(C#CC4=CCCCC4)cc31)[C@H]2c1ccc(OCCO)cc1 | 1.08
COC(=O)[C@@]1(CCC(=O)OC(C)(C)C)N=C(c2ccc(OCCCO)cc2)O[C@H]1c1ccccc1N=[N+]=[N-] | 0.168
O=C1C2C=CC(C(O)c3cc(C(F)(F)F)cc(C(F)(F)F)c3)N(n3cnnc3)C2C(=O)N1Cc1ccccc1 (stereo not given) | 0.0945
CCCCCN1CC=CC23O[C@@H]4C=CCCOC(=O)C4[C@H]2C(=O)N(CCCCCO)[C@@H]3C1=O (stereo not given in full) | 0.263
COc1ccc([Si](C)(C)[C@@H]2[C@@H](CCO)O[C@]3(C(=O)N(Cc4ccc(N(C=O)c5ccccc5)cc4)c4ccccc43)[C@H]2C)cc1 | -0.184
C=CCOC(=O)[C@H]1[C@@H]2C(=O)O[C@@H](c3ccccc3)[C@@H](c3ccccc3)N2[C@@H](c2ccc(OCCOC(=O)[C@H]3C[C@H]4C(=O)N[C@@H](CCCCNC(C)=O)C(=O)N4[C@H]3c3cccc(OCCO)c3)cc2)[C@]12C(=O)Nc1ccccc12 | -0.0338
[N-]=[N+]=NCc1ccccc1C[C@]1(C(N)=O)COC(c2ccc(OCCCO)cc2)=N1 | 0.144
C=C(CC1([C@@H](NP(=O)(c2ccccc2)c2ccccc2)[C@H]2C[C@@H]2CCCC)CC1)c1ccccc1 | -0.167
CC[C@@H]1C=C(C(=O)O)[C@H](c2ccc(Br)cc2)N1S(=O)(=O)c1ccc(C)cc1 | 0.157
C=C(CCCC)/C(=C/C[C@H](OC(C)=O)c1ccccc1OCCO)c1cc(C(=O)OC)ccc1OC | -0.28
COC(=O)[C@@]1(Cc2ccc(OC)cc2)[C@H]2c3cc(C(=O)N(C)C)n(C)c3C[C@H]2CN1C(=O)c1ccccc1 | 0.0279
CN(C)CCCCCCNC(=O)[C@H]1C[C@H]2C(=O)N[C@@H](CCCCN)C(=O)N2[C@H]1c1cccc(OCCO)c1 | 2.02
NC(=O)NCC#Cc1ccc2c(c1)[C@]1(C(=O)N2)[C@H](c2ccccc2OCCO)N2[C@H](c3ccccc3)[C@H](c3ccccc3)OC(=O)[C@H]2[C@@H]1C(=O)Nc1nc2ccccc2s1 | -0.102
CC1CC/C=C\[C@H]2OC34C=CCN(C(C)(C)C)C(=O)[C@H]3N(CCO)C(=O)[C@@H]4C2C(=O)O1 (stereo not given in full) | -0.309
C=C(COC)/C(=C/C[C@H](OC(C)=O)c1ccc(CO)o1)c1cc(C(=O)OC)ccc1OC | 0.0101
CNS(=O)(=O)c1ccc(C)cc1 | -0.328

Source: PubChem BioAssay
